dFosB activator – mouse delta FosB homodimer activation; P13346; purified delta FosB, TAMRA-CDK5 oligo fluorescence polarization; percent of positive-control signal above neutral wells; activation, % at 25 µM; 340,000 tested, 0.99% active;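 active means mean activation above about 17%, with every replicate also reaching it, limit read from the data, passing the limit was not always enough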
EBNA-1 inhibitor – blocks EBNA-1 binding to DNA; inhibition, % at 14.8 µM; AID 1950; EBNA-1 DNA binding, fluorescence polarization; 300,000 tested, 0.34% active; in the data active means inhibition above about 28%
Rpn11 inh – blocks the human proteasome subunit Rpn11; inhibition, % at 20 µM; O00487; human 26S proteasome, Ub4-pepOG fluorescence polarization; 20S core pre-blocked with epoxomicin; 360,000 tested, 0.59% active;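 active means inhibition at 20 µM, scaled to each plate's controls, above about 33%, limit read from the data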
ZTA DNA inh – counter-screen for EBNA-1 inhibitors: inhibitors of Epstein-Barr virus ZTA; ZTA-DNA binding, fluorescence polarization; inhibition, % at 11 µM; 320,000 tested, 0.15% active; in the data active means inhibition above about 33%
Target sequence (P03206 whole entry, looked up): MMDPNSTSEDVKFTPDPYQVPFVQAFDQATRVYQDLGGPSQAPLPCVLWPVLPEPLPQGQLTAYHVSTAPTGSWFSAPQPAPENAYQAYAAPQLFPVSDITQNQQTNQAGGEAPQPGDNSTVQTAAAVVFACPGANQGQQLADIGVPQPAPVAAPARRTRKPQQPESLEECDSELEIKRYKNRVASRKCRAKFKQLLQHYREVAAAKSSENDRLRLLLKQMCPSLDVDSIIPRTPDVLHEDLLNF
GRIN3A LBD mod – modulates the human NR3A ligand-binding domain; Tm shift relative to glycine control, % at 25 µM; 340,000 tested, 2.5% active; AID 1259313; NR3A LBD differential scanning fluorimetry, Tm shift; 0% = protein alone, 100% = glycine-bound protein;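 active means melting temperature shift of at least 10% of the positive control shift, at one fixed dose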
TPT1 inh – blocks Candida albicans tRNA 2'-phosphotransferase; AID 1962; recombinant caTPT1, FP RNA substrate dephosphorylation; inhibition, % at 5 µM; 300,000 tested, 0.81% active;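 active means inhibition above the mean of all tested compounds plus 3 SD, set per screening campaign, cut at about 24% in these data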
TPT1 inh confirm – TPT1 (C. albicans) inhibition, confirmation | inhibition, % at 5 µM | shares compounds with TPT1 inh | 2,400 tested, 74% active | recombinant caTPT1, fluorescence polarization, RNase T1 coupled;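 active means inhibition above the primary screen limit, the mean inhibition of all tested compounds plus 3 SD, cut at about 25% in these data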
RNase T1 inh – counter-screen for TPT1 inhibitors: inhibitors of Aspergillus oryzae RNase T1 | shares compounds with TPT1 inh | RNase T1 cleavage, fluorescence polarization, 1536-well | inhibition, % at 5 µM | 2,400 tested, 83% active | AID 2153;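 active means inhibition above the solvent-only control well mean plus 3 SD, limit set per screening run, cut at about 23% in these data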;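 further: inhibitors block cleavage so intact labeled substrate keeps polarization high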
Target sequence (P00651 whole entry, looked up): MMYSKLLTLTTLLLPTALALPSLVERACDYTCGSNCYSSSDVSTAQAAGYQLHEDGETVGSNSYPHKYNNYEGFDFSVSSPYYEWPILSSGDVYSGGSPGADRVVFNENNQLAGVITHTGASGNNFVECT
Hits are given with their value; – = inactive; · = no result shown; + = active, no number. A selection: hits, their analogues and other compounds. The true share with any hit is near 4.5%.

SMILES	dFosB activator	EBNA-1 inhibitor	Rpn11 inh	ZTA DNA inh	GRIN3A LBD mod	TPT1 inh	TPT1 inh confirm	RNase T1 inh
COc1ccc(C2C(C#N)=C(N)N(c3sc4c(c3C#N)CCCC4)C3=C2C(=O)CC(C)(C)C3)cc1OC (stereo not given)	–	–	–	–	–	28	–	–
Cc1cc(C(=O)CN2C(=O)C(=O)N(Cc3ccccc3)C2=O)c(C)n1-c1ccc2c(c1)OCCO2	–	–	–	–	–	–	·	·
CCOc1ccc(NC(=O)/C(C#N)=C/c2ccc(N3CCCC3)c(C)c2)cc1	–	–	·	–	–	83.3	82.6	89.4
Oc1ccc2ccccc2c1C=Nc1ccc(N2CCOCC2)cc1	·	–	·	–	–	76	67	86
Cc1ccc(COn2c(-c3ccc(Cl)cc3)nc3ccc([N+](=O)[O-])cc32)cc1	–	–	–	–	–	–	·	·
CCOC(=O)c1c(NC(=S)Nc2ccccc2)sc2c1CCN(CCc1ccccc1)C2	·	–	·	–	·	119.7	114.5	112.8
O=S(=O)(/N=C(/Nc1cccc2ccccc12)c1ccccc1)c1ccc(Br)cc1	–	–	–	–	–	–	·	·
O=C(CC(C(=O)O)c1ccccc1)Nc1cccc2ccccc12 (stereo not given)	–	–	–	–	–	30	–	–
CCOC(=O)N1CCN(CC(=O)Nc2ccc(F)c(F)c2)CC1	–	–	–	–	–	–	·	·
COc1cccc(N2CCN(C(=O)C3CCCN(c4ncnc5c4nc4n5CCCCC4)C3)CC2)c1 (stereo not given)	–	–	–	–	–	–	·	·
O=C(Nc1ccccc1)Nc1ccc(F)cc1F	–	–	–	–	–	–	·	·
CCc1ccc(-c2cc(C(=O)Nc3c(C)n(C)n(-c4ccccc4)c3=O)c3ccccc3n2)s1	–	–	–	–	–	25.3	32.7	42.8
CCN(CC)c1ccc2cc(C(=O)NNC(=O)c3ccc(S(=O)(=O)N4CCCCC4)cc3)c(=O)oc2c1	–	–	·	–	–	48.9	76.9	85.9
COC(=O)c1ccccc1CSc1nsc(/C=C/N(C)C)c1C#N	–	–	·	–	16	92	35	48
CCn1c(SCc2nc3sc(C(=O)O)c(C)c3c(=O)[nH]2)nc2ccccc21	–	–	–	–	–	31	24	27
O=c1c(NCCc2ccc(Cl)cc2)c(-c2ccccc2)c1=O	–	–	–	–	–	–	·	·
COC(=O)CSc1nc(N)c2c3c(sc2n1)C(c1ccccc1)SC(c1ccccc1)C3 (stereo not given)	–	–	·	–	–	72	–	31
CCOc1ccccc1N1CCN(c2nc(N)c(C#N)c(CC#N)c2C#N)CC1	–	–	–	–	–	28	30	42
CCOc1ccc(C(=O)N2CCN(CC(=O)N3CCCC3)CC2)cc1OCC	–	·	–	–	–	·	·	·
O=[N+]([O-])c1ccc(Cl)c(C[n+]2cccc3ccccc32)c1	–	–	–	–	–	59	–	–
Cc1cc(C2C(C#N)=C(N)SC(N)=C2C#N)c(C)s1	–	–	·	–	–	101	46	59
S=C(NCCN1CCOCC1)N/N=C/c1c2ccccc2cc2ccccc12	–	–	·	–	–	38	46	58
Cc1ccc(S(=O)(=O)N2[C@@H](c3ccc(Cl)cc3)C(C(=O)O)=C[C@H]2CC2CCCC2)cc1	–	·	–	·	–	·	·	·
CC(=O)Nc1cccc(NC(=O)Nc2ccc(F)cc2F)c1	–	–	–	–	–	55.0	–	–
CN(C)c1ccc(/C=C/C(=O)c2c(O)c3ccccc3oc2=O)cc1	–	–	·	–	–	55.2	70.4	79.5
COCCN(CCOC)Cc1c(O)ccc2c1O/C(=C\c1ccc(C)o1)C2=O	–	–	–	–	–	27	34	46
S=C(NCc1ccco1)N1CCN(c2nc(-c3ccc(Cl)cc3)cs2)CC1	–	–	–	–	–	–	·	·
Cc1nn(CCCC(=O)Nc2cc(Oc3ccccc3)cc([N+](=O)[O-])c2)c(C)c1[N+](=O)[O-]	–	–	–	–	–	–	·	·
Cc1ccc(C(O)(C(=O)NNc2ccccn2)c2ccc(C)cc2)cc1	–	–	–	–	–	–	·	·

Screens: PubChem BioAssay, several laboratories
